Assay results from PubChem BioAssay (Tox21).
Inconclusive results are not listed. Activity calls are given as the source filed them. Unless noted, calls come from the whole dose curve; as a rule, active = well fitted curve in the direction sought with a large enough effect in the repeat runs; inconclusive = weak or mixed curves; inactive = no such curve, though single readings can be large; an effect the other way counts as inactive or inconclusive.

Columns and labels:
[1] = qHTS assay to identify small molecule agonists of the peroxisome proliferator-activated receptor delta (PPARd) signaling pathway - cell viability counter screen (AID 743211); note: % is set by controls: 0 for no effect and ±100 for the full control effect; nearly all actives have a fitted effect of over 55% in size
Summary of the method: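 HEK293H PPARd-bla, 3000 cells/well; 5 h preincubation 37C/5% CO2; cpd in DMSO, 17 h 37C; B/G FRET substrate 2 h RT; CellTiter-Glo 30 min RT, luminescence.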

[2] = molecular target: Peroxisome proliferator-activated receptor delta (Homo sapiens) (UniProt Q03181); assay: qHTS assay to identify small molecule agonists of the peroxisome proliferator-activated receptor delta (PPARd) signaling pathway (AID 743212; calls by dose curve;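 note: HEK293H cells with PPARd UAS beta-lactamase reporter GeneBLAzer system; % is set by controls: 0 for no effect and ±100 for the full control effect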)
Summary of the method: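 Steps: seed PPARd-bla HEK293H cells; incubate 5 h, 37 C, 5% CO2; add compounds in DMSO; incubate, 37 C; add LiveBLAzer B/G FRET substrate; hold 2 h at room temperature; measure fluorescence.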

[3] = molecular target: Peroxisome proliferator-activated receptor delta (Homo sapiens) (UniProt Q03181); assay: qHTS assay to identify small molecule antagonists of the peroxisome proliferator-activated receptor delta (PPARd) signaling pathway (AID 743215; active = well fitted inhibition curve with a large enough effect in the signal ratio in the repeat runs, not every such curve was filed as active; the % refers to the signal ratio;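 note: cells stimulated with agonist L165041 at 300 nM final during compound exposure; series mostly up to about 62 µM; % is set by controls: 0 for no effect and ±100 for the full control effect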)
Summary of the method: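 Fluorescence from cleaved LiveBLAzer B/G FRET substrate (2 h, room temperature) reports PPARd-driven beta-lactamase in HEK293H UAS-bla cells. Cells had been treated 17 h at 37 C with compound plus 300 nM final L165041.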

[4] = qHTS assay to identify small molecule agonists of the farnesoid-X-receptor (FXR) signaling pathway - cell viability counter screen (AID 743218); note: % is set by controls: 0 for no effect and ±100 for the full control effect; nearly all actives have a fitted effect of over 45% in size
Summary of the method: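 Readout: CellTiter-Glo luminescence, 30 min RT, multiplexed after the FXR-bla FRET reading. HEK 293T FXR-UAS-bla cells received compound 5 h post-plating and were incubated 16 h at 37 C.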

[5] = qHTS assay to identify small molecule antagonists of the farnesoid-X-receptor (FXR) signaling pathway - cell viability counter screen (AID 743221; active = well fitted cell-killing curve with a large enough effect in the repeat runs, not every such curve was filed as active; note: % is set by controls: 0 for no effect and ±100 for the full control effect; nearly all actives have a fitted effect of over 50% in size)
Summary of the method: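 Luminescence from CellTiter-Glo measures cytotoxicity in GeneBLAzer FXR-UAS-bla HEK 293T cells. Cells were exposed to compounds with 50 uM chenodeoxycholic acid (final) for 16 h at 37 C, in wells also used for the reporter readout.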

[6] = qHTS assay to identify small molecule agonists of the vitamin D receptor (VDR) signaling pathway - cell viability counter screen (AID 743224); note: series mostly up to about 63 µM; % is set by controls: 0 for no effect and ±100 for the full control effect; nearly all actives have a fitted effect of over 50% in size
Summary of the method: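 In parallel with the bla FRET readout, cytotoxicity toward VDR-bla cells after 16 h compound exposure was assessed by CellTiter-Glo, with luminescence recorded after a 30 min room-temperature incubation.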

[7] = qHTS assay to identify small molecule antagonists of the vitamin D receptor (VDR) signaling pathway - cell viability counter screen (AID 743225); note: % is set by controls: 0 for no effect and ±100 for the full control effect; nearly all actives have a fitted effect of over 50% in size
Summary of the method: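 Read-out: CellTiter-Glo luminescence measured 30 min after reagent addition at room temperature. Cells were VDR-bla HEK 293T exposed 16 h at 37C, 5% CO2, to compound with 3 nM final calcitriol agonist.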

[8] = qHTS assay to identify small molecule agonists of the NFkB signaling pathway (AID 1159509; active = well fitted curve in the direction sought with a large enough effect in the signal ratio in the repeat runs, not every such curve was filed as active; the % refers to the signal ratio; note: series mostly up to about 61 µM; % is set by controls: 0 for no effect and ±100 for the full control effect)
Summary of the method: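 Beta-lactamase reporter assay run in quantitative high-throughput format on an NF-kB-responsive ME-180 line, with 5 hr compound treatment and a FRET-based blue/green fluorescence readout.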

[9] = qHTS assay to identify small molecule agonists of the NFkB signaling pathway - cell viability counter screen (AID 1159515; calls by dose curve; note: series mostly up to about 61 µM; % is set by controls: 0 for no effect and ±100 for the full control effect; nearly all actives have a fitted effect of over 55% in size)
Summary of the method: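 Plate 2,000 NFkB-bla ME-180 cells/well; incubate overnight. Add compounds, 5 hr at 37 C. Add FRET substrate, 1.5 hr RT. Add CellTiter-Glo, 30 min RT; read luminescence.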

[10] = qHTS assay to identify small molecule agonists of the endoplasmic reticulum stress response signaling pathway (AID 1159516; active = well fitted activation curve with a large enough effect in the signal ratio in the repeat runs, not every such curve was filed as active; the % refers to the signal ratio; note: % is set by controls: 0 for no effect and ±100 for the full control effect)
Summary of the method: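 Beta-lactamase expression from the ER stress response element in HeLa reporter cells is quantified with the LiveBLAzer B/G FRET substrate, read at 405 nm excitation after 2 hr at room temperature, following 5 hr compound treatment at 37 C.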

[11] = qHTS assay to identify small molecule agonists of the endoplasmic reticulum stress response signaling pathway - cell viability counter screen (AID 1159517; calls by dose curve; note: series mostly up to about 61 µM; % is set by controls: 0 for no effect and ±100 for the full control effect; nearly all actives have a fitted effect of over 50% in size)
Summary of the method: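 After overnight attachment, ESRE-bla HeLa cells were treated with Tox21 library compounds for 5 hr. CellTiter-Glo luminescence, read 30 min post-addition at room temperature, reported viability.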

[12] = qHTS assay to identify small molecule antagonists of the retinoid-related orphan receptor gamma (ROR-gamma) signaling pathway - cell viability counter screen (AID 1159520)
Summary of the method: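 Cytotoxicity was read from cellular ATP (CellTiter-Glo luminescence) after 16 hr at 37 C with 1 uM doxycycline induction. The inducer was added 2 hr after compound transfer to Tet-on ROR gamma CHO cells.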

[13] = molecular target: Nuclear receptor ROR-gamma (Homo sapiens) (UniProt P51449); assay: qHTS assay to identify small molecule antagonists of the retinoid-related orphan receptor gamma (ROR-gamma) signaling pathway (AID 1159521)
Summary of the method: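 CHO Tet-on RORγ, RORE-luc reporter. Cpd 2 h pre-incubation, then dox hyclate 1 uM final, 16 h, 37 C/5% CO2. ONE-Glo luminescence; decrease = antagonist.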

[14] = qHTS assay to identify small molecule agonists of the AP-1 signaling pathway - cell viability counter screen (AID 1159525; calls by dose curve; note: nearly all actives have a fitted effect of over 55% in size)
Summary of the method: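 Intracellular ATP by Cell Titer Glo luminescence (30 min, RT) in the same ME-180 AP-1-bla wells after the 5 h compound exposure at 37 °C. Normalised to tetra n-octyl ammonium bromide and DMSO controls.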

[15] = qHTS assay to identify small molecule agonists of the AP-1 signaling pathway (AID 1159526; calls by dose curve; note: % is set by controls: 0 for no effect and ±100 for the full control effect)
[16] = qHTS assay to identify small molecule antagonists of the peroxisome proliferator-activated receptor delta (PPARd) signaling pathway - cell viability counter screen (AID 743213)
Summary of the method: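 Same-well viability: cells pre-incubated 5 h, dosed with compound plus 300 nM L165041, kept 17 h at 37 C, FRET substrate 2 h RT, then CellTiter-Glo 30 min RT and luminescence.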

[17] = molecular target: Bile acid receptor (Homo sapiens) (UniProt Q96RI1); assay: qHTS assay to identify small molecule antagonists of the farnesoid-X-receptor (FXR) signaling pathway (AID 743217; active = well fitted inhibition curve with a large enough effect in the signal ratio in the repeat runs, not every such curve was filed as active; the % refers to the signal ratio; note: % is set by controls: 0 for no effect and ±100 for the full control effect)
Summary of the method: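 FRET fluorescence after 2 h room-temperature LiveBLAzer loading gives the readout. Prior step: FXR-bla HEK 293T cells, seeded and incubated 5 h, received test compounds plus 50 uM final CDCA for 16 h at 37 °C.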

[18] = molecular target: Bile acid receptor (Homo sapiens) (UniProt Q96RI1); assay: qHTS assay to identify small molecule agonists of the farnesoid-X-receptor (FXR) signaling pathway (AID 743220; active = well fitted activation curve with a large enough effect in the signal ratio in the repeat runs, not every such curve was filed as active; the % refers to the signal ratio; note: % is set by controls: 0 for no effect and ±100 for the full control effect)
Summary of the method: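 FXR-UAS-bla HEK 293T cells carrying a UAS-driven beta-lactamase reporter were plated for 5 h at 37C/5% CO2, then exposed to DMSO-dissolved Tox21 10K compounds for 16 h at 37C. A LiveBLAzer B/G FRET substrate was loaded for 2 h at room temperature before fluorescence reading.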

[19] = molecular target: Vitamin D3 receptor (Homo sapiens) (UniProt P11473); assay: qHTS assay to identify small molecule agonists of the vitamin D receptor (VDR) signaling pathway (AID 743222; calls by dose curve; note: % is set by controls: 0 for no effect and ±100 for the full control effect)
Summary of the method: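 Following 4 h attachment at 37C, VDR-bla cells (2,000 per well) received DMSO-dissolved compounds or controls. After 16 h incubation, LiveBLAzer B/G FRET substrate was added and fluorescence read 2 h later at room temperature.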

[20] = molecular target: Vitamin D3 receptor (Homo sapiens) (UniProt P11473); assay: qHTS assay to identify small molecule antagonists of the vitamin D receptor (VDR) signaling pathway (AID 743223; active = well fitted inhibition curve with a large enough effect in the signal ratio in the repeat runs, not every such curve was filed as active; the % refers to the signal ratio; note: % is set by controls: 0 for no effect and ±100 for the full control effect)
Summary of the method: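 Antagonist mode uses 1alpha,25-dihydroxyvitamin D3 at 3 nM final as stimulus. VDR-bla cells receive compounds in DMSO, incubate 16 h at 37C, then a beta-lactamase FRET substrate for 2 h at room temperature before fluorescence measurement.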

Sequence of Peroxisome proliferator-activated receptor delta (Homo sapiens) (Q03181 whole entry, looked up): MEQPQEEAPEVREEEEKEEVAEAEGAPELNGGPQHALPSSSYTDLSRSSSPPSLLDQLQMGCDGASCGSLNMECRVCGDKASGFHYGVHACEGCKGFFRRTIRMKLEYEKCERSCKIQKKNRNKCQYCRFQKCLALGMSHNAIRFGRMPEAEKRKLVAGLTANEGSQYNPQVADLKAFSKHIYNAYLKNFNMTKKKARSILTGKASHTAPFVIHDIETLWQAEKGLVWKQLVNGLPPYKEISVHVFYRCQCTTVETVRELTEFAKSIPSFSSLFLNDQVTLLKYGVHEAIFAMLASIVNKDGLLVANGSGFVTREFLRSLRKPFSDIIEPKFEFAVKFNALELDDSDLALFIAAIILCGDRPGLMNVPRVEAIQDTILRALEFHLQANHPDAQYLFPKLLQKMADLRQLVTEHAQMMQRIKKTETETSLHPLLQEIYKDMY
Sequence of Vitamin D3 receptor (Homo sapiens) (P11473 whole entry, looked up): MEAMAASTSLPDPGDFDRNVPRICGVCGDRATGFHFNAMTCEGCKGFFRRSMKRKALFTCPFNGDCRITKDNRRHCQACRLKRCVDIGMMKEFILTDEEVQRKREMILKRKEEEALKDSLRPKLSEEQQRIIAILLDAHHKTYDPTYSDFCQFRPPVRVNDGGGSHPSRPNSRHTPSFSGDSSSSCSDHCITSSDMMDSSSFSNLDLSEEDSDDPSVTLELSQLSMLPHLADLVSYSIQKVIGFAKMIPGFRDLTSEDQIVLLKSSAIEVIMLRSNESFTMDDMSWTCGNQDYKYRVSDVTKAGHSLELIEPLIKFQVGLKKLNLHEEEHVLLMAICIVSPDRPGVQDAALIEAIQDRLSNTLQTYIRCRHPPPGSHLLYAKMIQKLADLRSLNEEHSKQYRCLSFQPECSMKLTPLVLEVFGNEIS
Sequence of Bile acid receptor (Homo sapiens) (Q96RI1 whole entry, looked up): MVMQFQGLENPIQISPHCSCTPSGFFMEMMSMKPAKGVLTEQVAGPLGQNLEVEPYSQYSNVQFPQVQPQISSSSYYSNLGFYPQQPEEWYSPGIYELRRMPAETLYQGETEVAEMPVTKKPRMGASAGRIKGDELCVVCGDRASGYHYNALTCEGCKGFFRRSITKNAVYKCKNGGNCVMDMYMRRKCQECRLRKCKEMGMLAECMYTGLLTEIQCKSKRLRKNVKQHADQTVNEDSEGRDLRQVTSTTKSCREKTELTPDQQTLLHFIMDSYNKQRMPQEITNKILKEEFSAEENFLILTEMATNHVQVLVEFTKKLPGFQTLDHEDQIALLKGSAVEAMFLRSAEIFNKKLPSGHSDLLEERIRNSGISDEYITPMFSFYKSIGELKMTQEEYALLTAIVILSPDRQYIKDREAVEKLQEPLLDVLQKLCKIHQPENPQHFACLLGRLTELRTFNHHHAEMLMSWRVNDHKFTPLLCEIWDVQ

CCCOC(C)=O
inactive: Potency [1] | Potency [2] | outcome [3] | Potency [4] | Potency [5] | outcome [6] | outcome [7] | outcome [8] | outcome [9] | outcome [10] | outcome [11] | Potency [12] | Potency [13] | outcome [14] | Potency [15]

O=C(O)c1ccc2c(c1)nc(C(=O)NC1CCN(C3CC3)CC1)n2Cc1cc(-c2ccc(Cl)s2)on1
inactive: Potency [1] | Potency [2] | Potency [16] | outcome [17] | outcome [18] | Potency [5] | outcome [6] | outcome [7] | outcome [8] | outcome [9] | outcome [10] | outcome [11] | activity, negative = cytotoxicity [12] -12.3% [at 19 µM] | activity change, negative = inhibition [13] -14.3% [at 19 µM] | viability change, negative = cytotoxic [14] 0.765% [at 15.8 µM] | activation [15] -0.694% [at 15.8 µM]

CC(C(=O)O)c1ccc(/C=C2\CCCCC2=O)cc1 (stereo not drawn)
inactive: Potency [1] | Potency [2] | Potency [16] | outcome [3] | Potency [4] | Potency [5] | outcome [19] | outcome [6] | outcome [7] | outcome [8] | outcome [9] | outcome [10] | outcome [11] | Potency [12] | Potency [13] | outcome [14] | Potency [15]

N#CCCCC(C#N)CCC#N (stereo not drawn)
inactive: Potency [1] | Potency [2] | Potency [16] | outcome [3] | Potency [4] | Potency [5] | outcome [6] | outcome [7] | outcome [8] | outcome [9] | outcome [10] | outcome [11] | Potency [12] | Potency [13] | outcome [14] | Potency [15]

COc1ccc(/C=C/c2cc(OC)cc(=O)o2)cc1
inactive: Potency [1] | Potency [2] | outcome [3] | outcome [17] | outcome [18] | Potency [5] | outcome [19] | outcome [20] | outcome [6] | outcome [7] | outcome [8] | outcome [9] | outcome [10] | outcome [11] | Potency [12] | Potency [13] | outcome [14] | Potency [15]

O=C(O)c1ccc(O)c(O)c1
inactive: Potency [1] | Potency [2] | outcome [3] | Potency [4] | Potency [5] | outcome [6] | outcome [7] | outcome [8] | outcome [9] | outcome [10] | outcome [11] | Potency [12] | Potency [13] | outcome [14] | Potency [15]

O=C1c2ccccc2C(=O)C1c1ccc2cc(S(=O)(=O)O)cc(S(=O)(=O)O)c2n1
inactive: Potency [1] | Potency [2] | Potency [16] | outcome [3] | Potency [5] | outcome [6] | outcome [7] | outcome [8] | outcome [9] | outcome [10] | outcome [11] | Potency [12] | Potency [13] | outcome [14] | Potency [15]

CCCC(=O)OCCC(C)C
inactive: Potency [1] | Potency [2] | outcome [3] | outcome [17] | Potency [4] | Potency [5] | outcome [19] | outcome [6] | outcome [7] | outcome [8] | outcome [9] | outcome [10] | outcome [11] | Potency [12] | Potency [13] | outcome [14] | Potency [15]

O=C(O)CNc1ccccc1
inactive: Potency [1] | Potency [2] | Potency [4] | Potency [5] | outcome [19] | outcome [20] | outcome [6] | outcome [7] | outcome [8] | outcome [9] | outcome [10] | outcome [11] | Potency [12] | Potency [13] | outcome [14] | Potency [15]

O=C1c2ccccc2C(=O)C1c1ccc2ccccc2n1
inactive: Potency [1] | Potency [2] | Potency [16] | Potency [4] | Potency [5] | outcome [19] | outcome [20] | outcome [6] | outcome [7] | outcome [8] | outcome [9] | outcome [10] | outcome [11] | Potency [12] | Potency [13] | outcome [14] | Potency [15]

COC(=O)/C=C/C(C)=C\C=C\C(C)=C\C=C\C=C(C)\C=C\C=C(C)\C=C\C(=O)O
inactive: Potency [1] | Potency [2] | Potency [16] | outcome [17] | Potency [4] | outcome [18] | Potency [5] | outcome [19] | outcome [20] | outcome [6] | outcome [7] | outcome [8] | outcome [9] | outcome [10] | outcome [11] | Potency [12] | Potency [13] | outcome [14] | Potency [15]

O=C(O)CCc1nc2ccccc2[nH]1
inactive: Potency [1] | Potency [2] | Potency [16] | outcome [3] | Potency [4] | outcome [6] | outcome [7] | outcome [8] | outcome [9] | outcome [10] | outcome [11] | Potency [12] | Potency [13] | outcome [14] | Potency [15]

CC(C)(C)c1cc(C=O)cc(C(C)(C)C)c1O
inactive: Potency [1] | Potency [16] | outcome [17] | Potency [4] | Potency [5] | outcome [19] | outcome [20] | outcome [6] | outcome [7] | outcome [8] | outcome [9] | outcome [10] | outcome [11] | Potency [12] | Potency [13] | outcome [14] | Potency [15]
